Several values for one entry are separate records, joined by “and”; a condition that tells them apart may be missing. Equal values may be shown once. Among all 6,400 compounds or so, about 610 (9.5%) were called active. Rule as the data show it: active = activity change below about -70%; inconclusive = no clear call, values can overlap the other calls; inactive = above that. For the sample, actives were picked, then their nearest neighbours and some compounds at random. The source holds several records for some structures; these can differ, active in one and inactive in another.

The nature of this test: Toxoplasma gondii ME49Luc growth in HeLa cells, luciferase, no IFN-y, primary screen (AID 1259421). Particulars: T. gondii ME49Luc in HeLa, 72 h, stronger effect = lower value, concentration not given here.
On to `Cc1sc[n+](CC(=O)c2ccccc2)c1C`, for which the activity change, negative = inhibition is 60.9% (inactive).
In the case of `O=S1(=O)N[C@H]2CCCN2c2ccccc21` it was 1.4% (inactive).
Regarding `CC(=O)O[C@]1(C(C)=O)CCC2C3C=C(Cl)C4=CC(=O)CC[C@]4(C)C3CC[C@@]21C` (some centres undefined), the activity change, negative = inhibition is 2.15% (inactive) and -3.18% (inactive).
Take `CC(=O)c1ccc(O)c(C(N)=O)c1`: the activity change, negative = inhibition was 7.8% (inactive).
The same measure for `CC(C)COC(=O)c1ccc(N)cc1`: 47.4% (inactive); for `O=C(/C=C/c1cccc(S(=O)(=O)Nc2ccccc2)c1)NO`: -80.9% (active); for `O=C1C(=O)C(C2CCC(c3ccc(Cl)cc3)CC2)C(=O)c2ccccc21` (centres undefined): -68.3% (inactive) and -68.8% (inactive).
The same measure for `CN1CCc2nc(C(=O)N[C@H]3C[C@H](C(=O)N(C)C)CC[C@@H]3NC(=O)C(=O)Nc3ccc(Cl)cn3)sc2C1`: 9.11% (inactive).
In the case of `Nc1nc(-c2ccccc2)c(Br)c(=O)[nH]1` it was 3.15% (inactive); in that of `COc1ccc(CNC(=O)c2cc(-c3cncc(C)c3)ncc2-c2nccs2)nc1OC`, 3.2% (inactive); in that of `CO[C@@H]1[C@@H](O[C@@H]2O[C@H](C)[C@@H](O[C@H]3C[C@@](C)(O)[C@H](O)[C@H](C)O3)[C@H](N(C)C)[C@H]2O)[C@@H](CC=O)C[C@@H](C)[C@@H](O[C@H]2CC[C@H](N(C)C)[C@@H](C)O2)/C=C/C=C/C[C@H](C)OC(=O)C[C@H]1O`, 4.59% (inactive).
With `CC(=O)OCC(=O)[C@@]1(OC(C)=O)[C@@H](C)CC2C3C[C@H](F)C4=CC(=O)C=C[C@]4(C)[C@@]3(F)[C@@H](O)C[C@@]21C` (some centres undefined), the activity change, negative = inhibition was -5.04% (inactive) and -3.76% (inactive).
The same measure for `C=C1/C(=C/C=C2/CCC[C@]3(C)[C@@H]([C@H](C)CCCC(C)C)CC[C@@H]23)C[C@@H](O)C[C@@H]1O`: -75.5% (active).
Consider `C[N+]1(C)C2CC(OC(=O)[C@@H](CO)c3ccccc3)CC1C1OC12` (some centres undefined), for which the activity change, negative = inhibition was 4.33% (inactive) and 10.7% (inactive).
The same measure for `Cc1cc(C2CCCCC2)n(O)c(=O)c1`: -76.5% (active) and -74.6% (active) and -92.8% (active).
In the case of `COc1ccc(-c2cc(=O)c3c(OC)c(OC)c(OC)c(OC)c3o2)cc1OC`, the activity change, negative = inhibition is 14.2% (inactive).
The same measure for `CN(C)CCC1(c2ccc(Cl)cc2)Cc2ccccc2C(=O)O1` (centres undefined): 24.4% (inactive) and 4.82% (inactive); for `Cc1c[nH]c2ccccc12`: -2.35% (inactive); for `C/C(=N\NC(=O)[C@@H]1C(=O)NC[C@H]1c1ccccc1)c1cccc(Br)c1`: 1.33% (inactive).
In the case of `Nc1ncnc2c1c(-c1cccc(OCc3ccccc3)c1)cn2C1CC(CN2CCCC2)C1` (centres undefined) it was -69.4% (inactive); in that of `CC(N)(C(=O)O)c1ccc(-c2nn[nH]n2)cc1` (centres undefined), 3.49% (inactive).
With `S=c1nc[nH]c2nc[nH]c12`, the activity change, negative = inhibition was -59.8% (inactive).
The same measure for `Cc1ccccc1-c1cc(N2CCN(C)CC2)ncc1N(C)C(=O)C(C)(C)c1cc(C(F)(F)F)cc(C(F)(F)F)c1`: -80.1% (active).
The same measure for `CC(=O)O[C@@H]1c2c(ccc3ccc(=O)oc23)OC(C)(C)[C@@H]1OC(=O)CC(C)C`: -2.35% (inactive); for `CC(=O)c1c(O)c(C)c(O)c2c1OC1=CC(=O)C(C(C)=O)C(=O)C12C` (centres undefined): -3.87% (inactive).
In the case of `N=C1CCCN1Cc1[nH]c(=O)[nH]c(=O)c1Cl` it was 3.86% (inactive); in that of `COc1ccc(C(=O)c2ccc(O)cc2)c(O)c1O`, -0.363% (inactive); in that of `Nc1nc(F)nc2c1ncn2[C@@H]1O[C@H](CO)[C@@H](O)[C@@H]1O`, -26.8% (inactive).
For the compound `Nc1ncnc2c1C(=O)N(c1ccc(C3CCC(CC(=O)O)CC3)cc1)CCO2` (centres undefined), the activity change, negative = inhibition was 6.2% (inactive).
In the case of `C=C[C@@]1(C)CC(=O)[C@]2(O)[C@@]3(C)[C@@H](O)CCC(C)(C)[C@@H]3[C@H](O)[C@H](OC(=O)CCCN3CCN(C)CC3)[C@@]2(C)O1` it was -10.4% (inactive).
For the compound `CCCCCCCC(=O)OCC(COC(=O)CCCCCCC)OC(=O)CCCCCCC`, the activity change, negative = inhibition is 13.9% (inactive).
In the case of `CN(CCOc1ccc(NS(C)(=O)=O)cc1)CCc1ccc(NS(C)(=O)=O)cc1` it was -7.15% (inactive) and -5.58% (inactive); in that of `COc1ccccc1OC(=O)CNC(=O)Cc1ccc(C(=O)c2ccc(C)cc2)n1C`, 15.7% (inactive); in that of `[Cl][Ru]([Cl])([Cl])[Cl].c1ccc2[nH]ncc2c1.c1ccc2[nH]ncc2c1`, 8% (inactive).
In the case of `C[C@H]1[C@H](C)CC[C@]2(C(=O)O)CC[C@]3(C)C(=CC[C@@H]4[C@@]5(C)CC[C@H](O)C(C)(C)[C@@H]5CC[C@]43C)[C@H]12` it was -76.6% (active).
With `CCCCC(C)(C)[C@H](O)/C=C/[C@H]1[C@H](O)CC(=O)[C@@H]1C/C=C\CCCC(=O)O`, the activity change, negative = inhibition was 16.3% (inactive).
In the case of `C[C@@H]1O[C@@H](OC[C@H]2OC(Oc3c(-c4ccc(OCCO)c(OCCO)c4)oc4cc(OCCO)cc(O)c4c3=O)[C@H](O)[C@@H](O)[C@@H]2O)[C@H](O)[C@H](O)[C@H]1O` (some centres undefined) it was 0.547% (inactive); in that of `O=C(O)CC(O)(CC(=O)O)C(=O)O`, -79.3% (active).
For the compound `COC(=O)[C@H](Cc1cccc(C(=N)N)c1)[C@@H](C)NC(=O)c1ccc(-c2cc[n+]([O-])cc2)cc1`, the activity change, negative = inhibition was -6.72% (inactive).
The same measure for `COc1c(OC)c2occc2c2oc(=O)ccc12`: 9.46% (inactive).
The same measure for `COc1ccc(NC(=O)c2cc(OCCCN(C)C)nn2Cc2ccccc2)cc1`: 3.25% (inactive) and 7.86% (inactive); for `CC[C@H](CO)Nc1nc(Nc2cccc(-c3ccccn3)c2)c2ncn(C(C)C)c2n1`: -72.2% (active).
The same measure for `Cc1[nH]c(/C=C2\C(=O)Nc3ccccc32)c(C)c1CCC(=O)O`: 7.07% (inactive); for `Cc1cc(C(C)(C)CC(C)(C)C)ccc1OCCOCC[N+](C)(C)Cc1ccccc1`: -1.86% (inactive).
Regarding `CC(C)OC(=O)c1cn(Cc2c(F)cccc2F)c2sc(-c3ccc(NC(=O)C(C)C)cc3)c(CN(C)Cc3ccccc3)c2c1=O`, the activity change, negative = inhibition is -80.6% (active).
Turning to `Nc1c(Br)cc(Br)cc1CNC1CCC(O)CC1` (centres undefined), the activity change, negative = inhibition was 2.89% (inactive) and 3.02% (inactive).
`COc1ncc(-c2ccc3nccc(-c4ccnnc4)c3c2)cc1NS(=O)(=O)c1ccc(F)cc1F`: the activity change, negative = inhibition was -79.5% (active).
The same measure for `OC[C@@]1(O)OC[C@@H](O)[C@@H](O)[C@@H]1O`: 7.13% (inactive).
The same measure for `COc1cc([C@@H]2c3cc4c(cc3C(OC3O[C@@H]5COC(C)O[C@H]5[C@H](O)[C@H]3O)C3COC(=O)[C@@H]32)OCO4)cc(OC)c1O` (some centres undefined): -0.506% (inactive); for `CC(C)[C@H](NS(=O)(=O)c1ccc(-c2ccc(Br)cc2)cc1)C(=O)O`: 4.75% (inactive); for `CCCCCCCCc1ccc(CCC(N)(CO)CO)cc1`: -79.3% (active) and -52.1% (inactive).
In the case of `CC(=O)OCC(=O)[C@@]1(O)CCC2C3CCC4=CC(=O)CC[C@]4(C)[C@@]3(F)[C@@H](O)C[C@@]21C` (some centres undefined) it was -4.8% (inactive); in that of `NCCNS(=O)(=O)c1cccc2cnccc12`, 1.67% (inactive); in that of `CCNC(=O)CCC/C=C\C[C@@H]1[C@@H](/C=C/C(O)CCc2ccccc2)[C@H](O)C[C@@H]1O` (some centres undefined), 8.47% (inactive).
For `O=C(O)COCCN1CCN([C@H](c2ccccc2)c2ccc(Cl)cc2)CC1`, the activity change, negative = inhibition is -64.2% (inactive).
The same measure for `CC(=O)[C@H]1CCC2C3CC=C4C[C@@H](O)CC[C@]4(C)C3CC[C@@]21C` (some centres undefined): 1.09% (inactive).
In the case of `COc1cccc(N2CCN(C3=Nc4c(F)cccc4[C@H](CC(=O)O)N3c3cc(C(F)(F)F)ccc3OC)CC2)c1` it was -1.57% (inactive).
In the case of `COc1cc(OC)c(NC(=O)Nc2cc(C)on2)cc1Cl` it was 4.07% (inactive) and 26.1% (inactive).
Regarding `CN(CCOP(=O)(O)O)C(=N)N`, the activity change, negative = inhibition is 22.7% (inactive) and 1.51% (inactive).
The same measure for `Cc1ccc(F)c(NC(=O)Nc2ccc(-c3cccc4[nH]nc(N)c34)cc2)c1`: -78.3% (active).
Take `N#Cc1ccc(NCCNCC(=O)N2CCC[C@H]2C#N)nc1`: the activity change, negative = inhibition is -0.604% (inactive).
For `NCCCC(N)(C(=O)O)C(F)F` (centres undefined), the activity change, negative = inhibition was 7.14% (inactive).
The same measure for `CCC[C@@H](NC(=O)N1C(=O)C(CC)(CC)[C@@H]1Oc1ccc(C(=O)N2CCN(C)CC2)cc1)c1ccc2c(c1)OCO2`: 4.37% (inactive); for `C[N+]1(C)[C@@H]2CC(OC(=O)[C@H](CO)c3ccccc3)C[C@H]1[C@@H]1O[C@@H]12` (some centres undefined): 10.8% (inactive); for `Cc1nc2ccccc2n1Cc1ccc(Cl)cc1`: -8.55% (inactive).
Take `CN(C)[C@@H]1CCc2[nH]c3ccc(NC(=O)c4ccc(F)cc4)cc3c2C1`: the activity change, negative = inhibition is 0.289% (inactive) and 6.81% (inactive).
The same measure for `CN1CCN(CCCN2c3ccccc3Sc3ccc(Cl)cc32)CC1`: 16.2% (inactive) and 18.1% (inactive); for `Nc1[nH]c(=O)ncc1F`: 8.39% (inactive) and -90.4% (active).
The same measure for `CC(C)(C)CC(C)(C)c1ccc(O)c(-n2nc3ccccc3n2)c1`: 47.6% (inactive); for `CCCCC(CC)CN=C(N)NC(N)=NCCCCCCN=C(N)NC(N)=NCC(CC)CCCC` (centres undefined): -87.6% (active).
In the case of `C[C@H]1[C@@H](O)O[C@@H]2O[C@@]3(C)CC[C@H]4[C@H](C)CC[C@@H]1[C@@]24OO3` it was -93.7% (active).
For `CC12CCC3C(CCC4CC(O)CCC43C)C1CC=C2c1ccccc1` (centres undefined), the activity change, negative = inhibition was 6.05% (inactive).
The same measure for `c1cnc(SCc2cccnc2)nc1`: 15.1% (inactive); for `O=C(NC1CCOCC1)c1ccc(-c2cc(-c3cn[nH]c3-c3ccccn3)ccn2)cc1`: -1.45% (inactive).
In the case of `O=C(O)CCC/C=C\C[C@@H]1[C@@H](/C=C/[C@@H](O)COc2cccc(Cl)c2)[C@H](O)C[C@@H]1O` it was 11.1% (inactive) and 5.18% (inactive) and 11% (inactive); in that of `COc1ccccc1C1(O)CCN(CCCn2c3ccccc3c3ccccc32)CC1`, -73.1% (active) and -52.5% (inactive); in that of `Cc1nccn1CC1CCC2C(C1=O)c1ccccc1N2C` (centres undefined), 8.1% (inactive).
The same measure for `Clc1ccc2c(N3CCN(CCCN4CCN(c5ccnc6cc(Cl)ccc56)CC4)CC3)ccnc2c1`: 1.21% (inactive); for `O=Nc1c(-c2c(O)[nH]c3cc(Br)ccc23)[nH]c2ccccc12`: -87.9% (active).

These data come from PubChem BioAssay AID1259421 (Broad Institute, 2018).
